Source: PubChem BioAssay
PostGolgi ctrl: inhibits growth of the yeast control strain; efflux-deficient yeast background strain, growth absorbance A615, 16 h; inhibition, % at 10 µM; hit rate 5% among 98,000; AID 738
PostGolgi yeast: growth inhibition of a yeast mutant, post-Golgi transport screen | post-Golgi transport phenotypic cell assay | inhibition, % at 10 µM | hit rate 0.9% among 98,000 | AID 739;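 also: yeast cells grown in 1536-well plates; yeast grown about 18 h at 30C before absorbance read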
Cav3 T inh: blocks human Cav3.2 T-type calcium channel; O95180; Cav3.2-expressing cells, Fluo-4 calcium fluorescence FDSS; stronger effect = lower value; B-score at 10 µM; hit rate 4% among 100,000; AID 449739;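 active = single-dose well whose peak fluorescence ratio is a statistical outlier from its plate by either plate-standardised score or position-corrected B-score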
DAT uptake mod: human DAT dopamine uptake with cocaine, either direction | hit rate 1.3% among 110,000 | AID 449768 | LLC-PK1 hDAT cells, [14C]-dopamine uptake with cocaine IC80; actives deviate in either direction | B-score at 10 µM;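 active = Z score or B-score, a plate-position-corrected score, falls beyond the plate's 99.7% confidence bounds, in either direction; inactive = both scores lie inside the 99.7% bounds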
Target sequence (Q01959 whole entry, looked up): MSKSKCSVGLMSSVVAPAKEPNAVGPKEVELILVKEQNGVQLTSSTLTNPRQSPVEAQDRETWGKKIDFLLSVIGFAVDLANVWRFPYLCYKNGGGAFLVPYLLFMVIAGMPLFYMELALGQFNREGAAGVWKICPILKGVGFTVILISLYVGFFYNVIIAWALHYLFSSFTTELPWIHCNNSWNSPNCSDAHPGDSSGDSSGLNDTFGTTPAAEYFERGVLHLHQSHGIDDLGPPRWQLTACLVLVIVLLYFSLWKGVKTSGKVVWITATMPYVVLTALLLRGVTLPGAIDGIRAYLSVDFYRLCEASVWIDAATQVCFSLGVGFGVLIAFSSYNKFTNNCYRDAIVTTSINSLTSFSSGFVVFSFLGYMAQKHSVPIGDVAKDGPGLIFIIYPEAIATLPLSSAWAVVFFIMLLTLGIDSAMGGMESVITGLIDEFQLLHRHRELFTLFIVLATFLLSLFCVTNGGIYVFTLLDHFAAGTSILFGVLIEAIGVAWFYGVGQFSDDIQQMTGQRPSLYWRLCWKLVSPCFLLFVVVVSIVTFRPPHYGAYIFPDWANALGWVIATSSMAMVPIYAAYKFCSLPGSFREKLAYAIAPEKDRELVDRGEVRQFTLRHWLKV
Smad3 inh: inhibitors of human Smad3 transcription factor binding; TR-FRET Smad3/Dy647-FoxH1 peptide binding, europium anti-His; AID 630; inhibition, % at 25 µM; hit rate 0.29% among 88,000;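 active = compounds that reduce the energy-transfer binding signal between the protein and its labelled peptide by more than half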
TNAP act mid DEA: activates human TNAP at intermediate phosphate acceptor concentration; P05186; purified TNAP, CDP-star luminescence, 100 mM DEA, 30 min; stronger effect = higher value; scale: 0 levamisole-inhibited, 1 vehicle-only enzyme; activation factor at 20 µM; 64,000 tested, under 10 active; AID 813;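 active = activation factor of at least 2 at 20 µM, relative to controls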
Hits are given with their value; n = inactive; x = not tested or not shown. Most compounds without a hit are left out; they make up all but 8.7% or so of the library. Rule as the data show it, unless noted: active = inhibition above about 30%; inactive = the rest.

SMILES | PostGolgi ctrl | PostGolgi yeast | Cav3 T inh | DAT uptake mod | Smad3 inh | TNAP act mid DEA
COc1ccccc1N1CCN(CCCNC(=O)Nc2ccccc2)CC1 | n | n | n | n | n | n
Cc1ccc(S(=O)(=O)Cc2cccc(C(=O)N3CCOCC3)c2)cc1 | n | n | n | n | n | n
O=C(COc1ccc(S(=O)(=O)N2CCc3ccccc32)cc1Cl)NCc1ccccn1 | n | n | n | 2.2 | n | n
CCN(CCCn1c(SCC#N)nc2ccccc2c1=O)c1ccccc1 | n | n | -5.36 | n | n | n
Cc1cc(C)n(-c2nc(SCCN(C)C)c3c4c(sc3n2)CCCC4)n1 | n | n | n | 3 | n | x
CC1CN(C2CCN(S(=O)(=O)c3ccc4ccccc4c3)CC2)CC(C)O1 (configuration not stated) | 38.0 | 82.6 | n | n | n | n
Cc1cc(OCc2nc(N)nc(N)c2-c2ccc(Cl)c(Cl)c2)ccc1[N+](=O)[O-] | x | x | x | x | 56 | x
Cc1ccc(CNn2cnnc2SCC(=O)NC(C)(C)C)cc1 | n | n | n | 2.2 | n | n
N#CCSc1nc2[nH]ncc2c(=O)n1-c1ccccc1Br | n | n | n | n | n | n
CCc1ccc2nc(NC(=O)CCCc3cccs3)sc2c1 | n | n | x | x | x | x
C=CCc1ccc(OCCCOc2ccc(C)cc2OC)c(OC)c1 | n | n | n | n | n | x
CCOc1ccc(S(=O)(=O)Nc2cccc(Cl)c2)cc1 | x | x | -3.73 | n | n | n
CC(C)CCNC(=O)C(c1ccncc1)N(Cc1cccs1)C(=O)Cn1nnc(-c2ccc(F)cc2)n1 (configuration not stated) | x | x | -7.4 | n | n | x
Cc1nc2sccn2c1-c1nc(-c2cc3ccccc3o2)cs1 | 34 | n | x | x | n | n
CCOC(=O)NC(Nc1ncccn1)(C(F)(F)F)C(F)(F)F | n | n | n | n | n | n
Cc1ccc(NC2=CC(=O)CC(C)(C)C2)c(N)c1 | 38 | n | n | n | n | n
CC(C)(C)C(=O)Nc1ccccc1C(=O)N1CCCC1 | x | x | n | n | n | x
CCCn1c(SCC(=O)OCc2ccccc2)nc2c1c(=O)n(C)c(=O)n2C | n | n | n | n | n | n
COc1ccc(CCNC(=O)COC(=O)c2ccc(Br)o2)cc1 | n | n | -3.8 | n | n | x
Nc1nc(SCC(=O)Nc2cc(-c3ccccc3)nn2-c2ccccc2)n[nH]1 | n | n | n | 1.4 | x | x
COc1ccc(-n2nc(C(=O)NCC(=O)NCc3ccco3)c3ccccc3c2=O)cc1Cl | n | n | n | n | n | n
Oc1ccc(Cl)cc1-c1cc(-c2ccco2)[nH]n1 | 46 | n | n | n | n | x
CCCS(=O)(=O)N1CCCC(c2nc(-c3cccc(OC)c3)no2)C1 (configuration not stated) | n | n | -4 | n | n | n
CCN(CC)c1ccc2cc(-c3nc4ccccc4[nH]3)c(=O)oc2c1 | n | n | -7.3 | n | n | n
COc1ccc(CNC(=O)c2csc(Cc3ccc(OC)cc3)n2)cc1 | n | n | -7.9 | n | x | x
SMILES | PostGolgi ctrl | PostGolgi yeast | Cav3 T inh | DAT uptake mod | Smad3 inh | TNAP act mid DEA
CCN(CC)S(=O)(=O)c1ccc(NC(=O)COC(=O)c2ccc(Br)o2)cc1 | n | n | -4.66 | n | n | n
CCOC(=O)c1nnn(-c2nc(N3CCCC3)nc(N3CCCC3)n2)c1-c1ccccc1 | n | n | x | x | n | n
C[C@H](CCC(=O)O)[C@H]1CC[C@H]2[C@@H]3[C@@H](O)C[C@@H]4C[C@H](O)CC[C@]4(C)[C@H]3CC[C@]12C | x | x | x | n | x | x
Oc1ccc(Br)cc1-c1cc(-c2ccco2)[nH]n1 | 79 | n | n | n | n | x
NS(=O)(=O)c1ccc(CCNC(=O)CSc2ccccc2)cc1 | n | n | n | n | x | x
Cn1c(-c2ccc3c(c2)OCO3)cnc1N | n | n | n | n | n | n
CCN1CCCC1CNC(=O)c1ccc2c(=O)n(CCOC)c(=O)[nH]c2c1 (configuration not stated) | n | n | n | n | x | n
COC(=O)C1=C(N)Oc2cc(C)n(CC3CCCO3)c(=O)c2C1c1ccccc1 (configuration not stated) | n | n | n | n | x | n
CC(C)C1C(c2ccccc2)N(C)C(c2ccccc2)CC1(O)c1ccccc1 (configuration not stated) | 33 | n | n | n | n | x
CCCc1ccc(Oc2cn[nH]c2-c2ccc(O)cc2O)cc1 | 99.0 | 97.2 | n | n | n | n
c1cc2c(cc1C1CCCN1)OCCCO2 (configuration not stated) | n | n | n | n | n | n
COc1cccc(-c2cc(C(F)(F)F)nc(-n3cncn3)n2)c1 | n | n | n | 3.3 | n | n
O=C(N/N=C\c1ccc(COc2ccc([N+](=O)[O-])cc2)o1)c1cccc(Cl)c1 | n | n | -7.6 | n | x | x
Cc1cccc(OCC(=O)Nc2ccccc2N2CCN(C(=O)C(C)C)CC2)c1C | 42 | n | -4.9 | n | n | n
COC(=O)CSc1nc2cc3c(cc2cc1C)OCCO3 | 36 | n | n | n | n | n
CCOc1cc(CNCCO)c(Cl)cc1OCC(=O)NCCc1ccccc1 | n | n | n | n | x | x
COC(=O)CNC(=O)C(NC(=O)c1ccc(Cl)cc1)C(C)C (configuration not stated) | n | n | n | n | x | x
Fc1ccc(CSc2nc3ccccc3[nH]2)c2ccccc12 | 47.4 | n | x | n | n | x
Cc1ccc(-c2csc3ncn(CC(=O)N4CCOCC4)c(=O)c23)cc1 | n | n | n | n | n | x
CCOc1cc(-c2ccc(N)c(OCC)c2)ccc1N | n | n | -5.4 | n | n | n
COc1ccc(CC(=O)Nc2cccc(C(=O)O)c2C)cc1 | 34 | n | n | n | n | n
Cc1ccccc1Nc1nc(Nc2ccccc2C)nc(SC2=NCCS2)n1 | n | n | -4.6 | n | n | x
Cc1ccc2c(CC(=O)NC3=NCCS3)coc2c1 | 33 | n | n | n | n | n
COc1ccc(CNC(=O)c2c(O)c3ccccc3n(C)c2=O)cc1OC | n | n | n | n | n | n
CCN(CC)c1ccc2c(Cl)cc(=O)oc2c1 | 30 | n | n | n | x | x
SMILES | PostGolgi ctrl | PostGolgi yeast | Cav3 T inh | DAT uptake mod | Smad3 inh | TNAP act mid DEA
Cc1ccc(OCC(=O)Nc2ccc(O)c(C(=O)O)c2)cc1C | n | n | n | n | n | n
CCn1c(CC(=O)Nc2ccc(C)cc2)nnc1SCC(=O)NCCc1ccccc1 | n | n | n | n | n | x
O=C(c1ccccc1)n1nc(-c2ccccc2)nc1NCc1ccco1 | n | n | x | x | n | n
CC(C)Sc1nc2c(c(=O)[nH]c(=O)n2C)n1CCc1ccccc1 | 31.2 | n | n | n | n | n
CCN(CC)S(=O)(=O)c1ccc2c(c1)C(=NO)c1cc(S(=O)(=O)N(CC)CC)ccc1-2 | x | x | -5.7 | n | n | x
CCOC(=O)CSc1ncnc2c1cnn2-c1ccc(Cl)cc1 | n | n | n | n | n | n
CCCCOC(=O)Nc1ccccc1C(=O)N1CCCC1 | x | x | x | x | x | n
